Tests used:
Assay in all cases: protein binding microarray; high values mean tight binding
Settings in all cases: dsDNA, one strand shown
RELARELA (p65 homodimer) = RELARELA (p65 homodimer) (Homo sapiens, UniProt Q04206 1-307)
p50p50 homodimer = p50p50 homodimer (Homo sapiens, UniProt P19838 7-356)
p52p52 homodimer = molecular target: T1, p52p52 homodimer (Homo sapiens, UniProt Q00653 4-332)
T1 sequence: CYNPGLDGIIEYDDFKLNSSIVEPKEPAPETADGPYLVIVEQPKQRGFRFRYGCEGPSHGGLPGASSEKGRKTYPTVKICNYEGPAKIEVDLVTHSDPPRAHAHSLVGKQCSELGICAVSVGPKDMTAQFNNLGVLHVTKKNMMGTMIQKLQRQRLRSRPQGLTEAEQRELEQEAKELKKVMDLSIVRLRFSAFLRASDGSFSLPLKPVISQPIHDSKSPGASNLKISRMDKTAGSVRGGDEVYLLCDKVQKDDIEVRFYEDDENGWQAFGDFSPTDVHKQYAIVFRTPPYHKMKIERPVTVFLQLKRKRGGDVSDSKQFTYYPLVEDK

[1] = molecular target: RELA (p65) subunit of heterodimer;p50 subunit (Homo sapiens;Homo sapiens, UniProt Q04206;P19838 1-307;7-356)
Chain of RELA (p65) subunit of heterodimer;p50 subunit (Q04206 1-307, chain 1 of 2): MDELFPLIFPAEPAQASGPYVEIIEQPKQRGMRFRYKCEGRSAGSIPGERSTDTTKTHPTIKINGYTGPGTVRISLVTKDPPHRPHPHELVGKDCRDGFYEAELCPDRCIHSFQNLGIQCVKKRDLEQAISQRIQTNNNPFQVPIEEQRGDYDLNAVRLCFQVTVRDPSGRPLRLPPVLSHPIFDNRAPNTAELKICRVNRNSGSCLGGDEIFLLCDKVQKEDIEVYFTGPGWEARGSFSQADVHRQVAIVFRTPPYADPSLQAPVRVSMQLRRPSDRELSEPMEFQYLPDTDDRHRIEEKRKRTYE
Chain of RELA (p65) subunit of heterodimer;p50 subunit (P19838 7-356, chain 2 of 2): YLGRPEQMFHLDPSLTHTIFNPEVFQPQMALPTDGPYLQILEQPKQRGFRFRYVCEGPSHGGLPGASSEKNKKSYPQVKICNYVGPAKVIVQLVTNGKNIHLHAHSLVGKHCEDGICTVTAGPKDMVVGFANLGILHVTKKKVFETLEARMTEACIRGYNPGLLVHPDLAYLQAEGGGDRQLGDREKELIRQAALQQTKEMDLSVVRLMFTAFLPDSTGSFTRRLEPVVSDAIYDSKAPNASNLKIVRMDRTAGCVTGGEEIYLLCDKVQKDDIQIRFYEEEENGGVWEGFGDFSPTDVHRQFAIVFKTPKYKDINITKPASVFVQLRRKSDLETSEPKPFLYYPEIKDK

[2] = molecular target: RELA (p65) subunit of heterodimer;p52 subunit (Homo sapiens;Homo sapiens, UniProt Q04206;Q00653 1-307;4-332)
RELB subunit;p50 subunit = RELB subunit;p50 subunit (Homo sapiens;Homo sapiens, UniProt Q01201;P19838 120-401;7-356)
RELB subunit;p52 subunit = molecular target: T2, RELB subunit;p52 subunit (Homo sapiens;Homo sapiens, UniProt Q01201;Q00653 120-401;4-332)
T2 sequence 1: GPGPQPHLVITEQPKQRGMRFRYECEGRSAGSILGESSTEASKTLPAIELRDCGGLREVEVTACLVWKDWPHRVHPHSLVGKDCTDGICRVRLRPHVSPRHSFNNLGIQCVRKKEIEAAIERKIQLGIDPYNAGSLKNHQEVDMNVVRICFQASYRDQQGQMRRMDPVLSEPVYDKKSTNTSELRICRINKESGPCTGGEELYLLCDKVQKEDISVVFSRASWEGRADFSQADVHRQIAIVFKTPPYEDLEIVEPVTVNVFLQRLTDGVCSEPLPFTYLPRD
T2 sequence 2: T1 sequence

[3] = molecular target: C-Rel subunit;p50 subunit (Homo sapiens;Homo sapiens, UniProt Q04864;P19838 1-285;7-356)
[4] = molecular target: T3, C-Rel subunit;p52 subunit (Homo sapiens;Homo sapiens, UniProt Q04864;Q00653 1-285;4-332)
T3 sequence 1: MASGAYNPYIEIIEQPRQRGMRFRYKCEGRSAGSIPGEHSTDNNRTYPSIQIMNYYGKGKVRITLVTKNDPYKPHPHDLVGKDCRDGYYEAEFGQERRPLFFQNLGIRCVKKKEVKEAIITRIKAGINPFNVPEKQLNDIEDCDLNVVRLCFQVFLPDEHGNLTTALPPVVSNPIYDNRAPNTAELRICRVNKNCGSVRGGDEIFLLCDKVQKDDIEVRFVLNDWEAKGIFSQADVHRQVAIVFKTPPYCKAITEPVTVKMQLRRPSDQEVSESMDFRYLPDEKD
T3 sequence 2: T1 sequence

Chain of p50p50 homodimer (P19838 7-356): as the sequence (P19838 7-356, chain 2 of 2) above
Chain of RELARELA (p65 homodimer) (Q04206 1-307): as the sequence (Q04206 1-307, chain 1 of 2) above

| Sequence | binding signal (RELARELA (p65 homodimer)) [z-score] | binding signal (p50p50 homodimer) [z-score] | binding signal (p52p52 homodimer) [z-score] | binding signal [1] [z-score] | binding signal [2] [z-score] | binding signal (RELB subunit;p50 subunit) [z-score] | binding signal (RELB subunit;p52 subunit) [z-score] | binding signal [3] [z-score] | binding signal [4] [z-score] |
| --- | --- | --- | --- | --- | --- | --- | --- | --- | --- |
| CAAGGGTCCCT | -0.447 | 0.337 | 0.26 | -0.269 | 0.0513 | 0.363 | 0.276 | -0.315 | -0.166 |
| AAGAGCTTCCC | 0.146 | -0.795 | -0.487 | -0.305 | -0.49 | -0.563 | -0.671 | -0.423 | -0.463 |
| AAGTTGTTCCT | -0.106 | -1.19 | -0.438 | -0.58 | -0.753 | -0.971 | -0.787 | -0.889 | -0.685 |
| GGAATGGTCCT | 0.313 | -1.37 | -0.493 | -0.849 | -0.627 | -0.903 | -0.612 | -0.89 | -0.524 |
| GGGTACCTCCC | -0.276 | 0.39 | 1.06 | 0.436 | 0.843 | 0.429 | 0.437 | 0.243 | 0.556 |
| GAGAGACTCCT | -0.455 | -2.14 | -0.793 | -1.01 | -1.21 | -1.19 | -1.24 | -1.58 | -1.02 |
| AAAAGCGTCCC | 0.0306 | 0.282 | 0.41 | 0.21 | 0.286 | 0.48 | 0.821 | 0.207 | 0.0784 |
| AAGTGATTCCT | -0.0511 | -0.869 | -0.482 | -0.602 | -0.719 | -0.843 | -0.976 | -0.572 | -0.598 |
| AAATACGTCCC | 0.519 | 0.264 | 0.547 | 0.144 | 0.183 | 0.285 | 0.334 | 0.368 | -0.029 |
| AAGAGATCCCT | -0.452 | -0.0204 | -0.142 | -0.376 | -0.411 | 0.117 | -0.279 | -0.41 | -0.484 |
| GGGGTACTCCT | 0.917 | 0.595 | 0.756 | 0.47 | 0.851 | 0.471 | 0.712 | 0.395 | 0.674 |
| CAATGCACCCT | -0.473 | -0.555 | -0.333 | -0.616 | -0.779 | -0.601 | -0.639 | -1 | -0.653 |
| AGATGGCTCCC | -0.478 | -1.77 | -0.619 | -0.849 | -0.797 | -0.91 | -0.841 | -1.25 | -0.874 |
| GGGTTATCCCC | 2.08 | 0.73 | 3.22 | 1.96 | 2.63 | 1.91 | 2.13 | 1.6 | 2.55 |
| CGAATATTCCC | 1.87 | 0.695 | 0.525 | 0.873 | 0.929 | 0.405 | 0.536 | 0.941 | 0.858 |
| GAGAGATTCCC | 1.47 | 0.649 | 0.325 | 0.844 | 0.545 | 0.433 | 0.292 | 0.909 | 0.551 |
| AAAGGCACCCT | -1.13 | -0.88 | -0.454 | -0.697 | -0.787 | -0.685 | -0.711 | -1.07 | -0.741 |
| AGGTTCATCCC | -0.622 | -0.302 | -0.0688 | -0.431 | -0.313 | -0.476 | -0.362 | -0.498 | -0.243 |
| AGATGAATCCT | -0.706 | -1.32 | -0.542 | -1 | -0.972 | -1.28 | -1.16 | -1.39 | -0.907 |
| AAATACGCCCT | 0.0178 | -0.886 | -0.502 | -0.594 | -0.758 | -1.09 | -0.751 | -0.684 | -0.592 |
| AAAATCGCCCT | -0.445 | -0.836 | -0.395 | -0.458 | -0.504 | -0.55 | -0.442 | -0.504 | -0.384 |
| GGATGCATCCC | -0.168 | -0.953 | -0.436 | -0.723 | -0.685 | -0.7 | -0.821 | -1.05 | -0.672 |
| CGAATTCTCCT | -0.00416 | -1.08 | -0.594 | -0.48 | -0.707 | -0.948 | -0.835 | -0.873 | -0.63 |
| GGGGGTGCCCC | 1.45 | 0.814 | 3.15 | 2.21 | 2.88 | 2.52 | 2.27 | 1.67 | 2.5 |
| GAATTAGTCCT | 0.155 | -1.6 | -0.565 | -0.821 | -0.862 | -0.954 | -0.767 | -0.711 | -0.848 |
| CGATTAATCCC | 0.0967 | -0.315 | -0.0861 | -0.0553 | -0.137 | 0.0473 | -0.161 | -0.0218 | -0.299 |
| CAGTGGGTCCT | -0.388 | -1.79 | -0.509 | -1.1 | -0.79 | -0.698 | -0.708 | -1.36 | -1.08 |
| CGGGAGCTCCC | 0.73 | 0.136 | 0.135 | 0.408 | 0.0305 | 0.0766 | -0.106 | -0.102 | 0.192 |
| CGAAGGACCCT | -1.31 | -1.42 | -0.622 | -0.948 | -0.812 | -0.928 | -0.721 | -1.47 | -0.87 |
| GGAAGCCTCCC | -0.446 | -1.14 | -0.595 | -0.524 | -0.721 | -0.789 | -0.717 | -0.888 | -0.726 |
